A short description of assay [1]: ACEA_ER_80hr: ACEA Biosciences xCELLigence Real-Time Cell Analysis on Estrogen Receptor Agonism for Proliferation (AID 2282667; active = hit-call score of the fitted dose curve at least 0.9, where 1 is the maximum). The following applies: T47D proliferation, impedance (xCELLigence), 80 h. Put shortly: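 T-47D cells monitored by electrical impedance (xCELLigence) with compound present throughout; 80 h timepoint, positive-direction fitting versus DMSO. Eight-point 1:4 dilutions from 100 uM final, duplicate plates.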

Assay [2] in a line: APR_HepG2_CellCycleArrest_24hr: Apredica 24-hour HepG2 Assay for Cell Cycle Arrest (AID 2282905).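 Note: cell cycle arrest scored as ratio of 2N to 4N nuclear DNA content.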 The following applies: imaging, actives raise or lower the signal. The procedure, abridged:
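After 24 h exposure at 0.39–200 uM in 0.5% DMSO, fixed cells received Hoechst 33342 staining. Imaging quantified per-nucleus DNA content; gain or loss fitted against DMSO controls.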

A short description of assay [3]: APR_HepG2_NuclearSize_24hr: Apredica 24-hour HepG2 Assay for Nuclear Size (AID 2282907). The following applies: high-content imaging, actives raise or lower the signal. The procedure, abridged:
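Nuclear size from Hoechst 33342-stained, formaldehyde-fixed HepG2 nuclei imaged by high-content microscopy, after 24 h dosing at ten concentrations from 0.39 to 200 uM in 0.5% DMSO; gain or loss relative to DMSO baseline.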

Assay [4] can be described thus: APR_HepG2_CellLoss_24hr: Apredica 24-hour HepG2 Assay for Cell Loss (AID 2282908).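 For AC50: fit in both directions so a hit may be cell loss or gain.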 Conditions: high-content imaging. The procedure, abridged:
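Nuclei stained with Hoechst 33342 after formaldehyde fixation (3.7%) were imaged at 20x to count cells. Exposure lasted 24 hr, at ten concentrations from 0.39 to 200 uM in duplicate, with 0.5% v/v DMSO. Fit bidirectional, relative to DMSO.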

A short description of assay [5]: APR_HepG2_MicrotubuleCSK_24hr: Apredica 24-hour HepG2 Assay for Microtubule CSK Stabilty (AID 2282909). The following applies: HepG2 microtubule cytoskeleton imaging, actives raise or lower the signal. The procedure, abridged: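 Fixed HepG2 cells were stained for alpha-tubulin and imaged after 24 hr exposure to ten concentrations spanning 0.39–200 uM in 0.5% DMSO. Signal change was fitted in both directions relative to DMSO; taxol was the positive control.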

Assay [6] in a line: APR_HepG2_MitoticArrest_24hr: Apredica 24-hour HepG2 Assay for Mitotic Arrest (AID 2282910). Conditions: high-content imaging, actives raise or lower the signal. The procedure, abridged:
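High-content imaging of fixed HepG2 cells labeled with Hoechst 33342 and anti-phospho-histone H3, after 24 h treatment. Ten concentrations 0.39 to 200 uM in duplicate, final DMSO 0.5%; changes fitted both directions relative to DMSO.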

Assay [7] is described as follows: APR_HepG2_MitoMembPot_24hr: Apredica 24-hour HepG2 Assay for Mitochondrial Membrane Potential (AID 2282911). The following applies: imaging, actives raise or lower the signal. The procedure, abridged:
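HepG2 cells exposed 24 h to 0.39–200 uM compounds in duplicate, 0.5% v/v DMSO final. MitoTracker Red CMXRos 250 nM loaded 30 min before formaldehyde fixation; high-content imaging at 20x, bidirectional fit versus DMSO.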

Assay [8] in a line: APR_HepG2_MitoMass_24hr: Apredica 24-hour HepG2 Assay for Mitochondrial Mass (AID 2282912). Conditions: high-content imaging, actives raise or lower the signal. Put shortly: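 Endpoint is MitoTracker Red CMXRos (250 nM, 30 min, pre-fixation) intensity from 20x high-content imaging, nuclei located by Hoechst. Human HepG2 cells received ten concentrations from 0.39 to 200 uM in 0.5% DMSO for 24 hr, duplicate wells. Bidirectional fit relative to DMSO.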

A short description of assay [9]: APR_HepG2_p53Act_24hr: Apredica 24-hour HepG2 Assay for p53 Activation (AID 2282913).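 Note: p53 protein immunofluorescence averaged per cell in HepG2 with Hoechst nuclei.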 Conditions: high-content imaging, actives raise or lower the signal. The procedure, abridged: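 HepG2 cells exposed 24 h to compounds at 0.39–200 uM in duplicate, 0.5% v/v DMSO final; fixed, permeabilized, stained with anti-p53 antibody and Hoechst 33342; fluorescence imaging; bidirectional curve fit versus DMSO.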

A short description of assay [10]: APR_HepG2_CellCycleArrest_72hr: Apredica 72-hour HepG2 Assay for Cell Cycle Arrest (AID 2282914). Conditions: high-content imaging, actives raise or lower the signal. Put shortly:
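HepG2 cells exposed 72 h in duplicate to 0.39–200 uM compound, 0.5% DMSO final. Formaldehyde-fixed, Hoechst 33342-stained nuclei imaged at 20x, six fields per well; DNA content per valid cell quantified by cell-cycle image analysis, bidirectional fit versus DMSO.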

The nature of assay [11]: APR_HepG2_CellLoss_72hr: Apredica 72-hour HepG2 Assay for Cell Loss (AID 2282915). Conditions: high-content imaging. Put shortly: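 Cell number comes from Hoechst 33342-labelled nuclei, imaged at 20x after 3.7% formaldehyde fixation. Dosing was 0.39–200 uM, ten concentrations in duplicate, 0.5% DMSO final, for 72 h. Bidirectional fit relative to DMSO baseline.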
The nature of assay [12]: APR_HepG2_P-H2AX_72hr: Apredica 72-hour HepG2 Assay for H2AX Phosphorylation (AID 2282916).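 Note: phospho-histone H2A.x immunostain intensity per cell marking DNA damage.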 Conditions: imaging, actives raise or lower the signal. The procedure, abridged: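 Phospho-histone H2A.x immunofluorescence, multiplexed with Hoechst and c-Jun, quantified by high-content imaging. Compounds applied to HepG2 for 72 h across ten concentrations (0.39–200 uM, 0.5% DMSO), in duplicate; DMSO baseline.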

Assay [13] in a line: APR_HepG2_MitoMembPot_72hr: Apredica 72-hour HepG2 Assay for Mitochondrial Membrane Potential (AID 2282917). The following applies: imaging, actives raise or lower the signal. Put shortly:
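Membrane potential read by MitoTracker Red CMXRos (250 nM, 30 min, pre-fixation) fluorescence imaging of HepG2 after 72 hr exposure. Ten concentrations, 0.39–200 uM, duplicate wells, 0.5% DMSO; fitted in both directions against DMSO baseline.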

Assay [14] can be described thus: APR_HepG2_MitoticArrest_72hr: Apredica 72-hour HepG2 Assay for Mitotic Arrest (AID 2282918). The following applies: high-content imaging, actives raise or lower the signal. The procedure, abridged:
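HepG2 cells treated 72 h at 0.39–200 uM, 0.5% DMSO final; formaldehyde-fixed, stained with Hoechst 33342 and phospho-histone H3 antibody, imaged by high-content fluorescence; bidirectional fit versus DMSO.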

A short description of assay [15]: APR_HepG2_MicrotubuleCSK_72hr: Apredica 72-hour HepG2 Assay for Microtubule CSK Stabilty (AID 2282919). The following applies: HepG2 microtubule cytoskeleton, high-content imaging, actives raise or lower the signal. Put shortly:
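High-content imaging of alpha-tubulin staining in fixed HepG2 cells after 72 hr treatment with ten concentrations from 0.39 to 200 uM (0.5% DMSO). Fitting was bidirectional against DMSO; taxol served as positive control.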

Assay [16] can be described thus: APR_HepG2_P-H2AX_24hr: Apredica 24-hour HepG2 Assay for H2AX Phosphorylation (AID 2282920). The following applies: high-content imaging, actives raise or lower the signal. The procedure, abridged:
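HepG2 cells dosed 24 h at 0.39–200 uM (10 points, duplicate, 0.5% DMSO final). Formaldehyde-fixed and permeabilized, then immunostained for phospho-H2A.x with Hoechst. Fluorescence quantified by high-content imaging, fitted bidirectionally versus DMSO.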

Assay [17] can be described thus: APR_HepG2_StressKinase_72hr: Apredica 72-hour HepG2 Assay for Stress Kinase (AID 2282921). The following applies: HepG2 stress kinase (phospho-c-Jun) imaging, actives raise or lower the signal. Put shortly: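 Stress kinase signal is phospho-c-Jun immunofluorescence (1:500 primary, Cy3 secondary) in fixed, permeabilized human HepG2 cells imaged at 20x. Exposure lasted 72 hr over ten concentrations from 0.39 to 200 uM, 0.5% DMSO, in duplicate. Bidirectional fit versus DMSO.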

Assay [18] in a line: APR_HepG2_p53Act_72hr: Apredica 72-hour HepG2 Assay for p53 Activation (AID 2282923).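 Note: average cellular p53 protein immunofluorescence intensity in HepG2 cells.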 The following applies: high-content imaging, actives raise or lower the signal. The procedure, abridged:
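After 72 h with compound (ten points, 0.39 to 200 uM, final DMSO 0.5% v/v), fixed HepG2 cells were labelled with sheep anti-p53 and Hoechst 33342 and imaged; gain or loss versus DMSO scored.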

A short description of assay [19]: APR_HepG2_MitoMass_72hr: Apredica 72-hour HepG2 Assay for Mitochondrial Mass (AID 2282924).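 Note: MitoTracker Red CMXRos stain intensity per cell imaged as mitochondrial mass.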 Conditions: high-content imaging, actives raise or lower the signal. Put shortly:
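Readout is imaged MitoTracker Red (250 nM, 30 min, pre-fixation) signal, fitted bidirectionally against DMSO baseline. Human HepG2 liver cells received compound 0.39–200 uM in duplicate for 72 hr, final DMSO 0.5%.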

The results in this text go back to PubChem BioAssay (EPA / NIEHS).

Records with an inconclusive call do not appear. Active and inactive are the calls of the source. Rule for the calls, unless noted: active = hit-call score of the fitted dose curve at least 0.9, where 1 is the maximum; inactive = score below 0.9.

The AC50 is the concentration giving half of the maximal activity seen.

In the case of `Oc1cc2ccccc2c2ccccc12`, the compound was classed as inactive in assay [1], in assay [3], in assay [10] and in assay [17]. For the same compound, the AC50 in assay [2] is 37.1 µM (active); in assay [4] it was 13.1 µM (active); in assay [5] it was 55 µM (active); in assay [6], 7.13 µM (active); in assay [7], 43.1 µM (active); in assay [8], 97.7 µM (active). Moreover, the AC50 in assay [9] is 3.2 µM (active); in assay [11], 4.01 µM (active); in [12] it was 58.6 µM (active); in assay [13], 38.2 µM (active); in assay [14] it was 8.45 µM (active); in assay [15], 8.21 µM (active). Further, the AC50 in assay [16] is 3.28 µM (active); in assay [18], 111 µM (active); in [19] it was 61.3 µM (active).
For `NC(=O)N1C(=O)C(C(=O)c2cc(Cl)cs2)c2cc(F)c(Cl)cc21` (stereo unspecified), the outcome in [1], in [2], in assay [3], in assay [7] and in assay [13] was inactive. Also, the AC50 is 98.8 µM (active) in assay [4]; 75.3 µM (active) in [5]; 84.7 µM (active) in assay [6]; 107 µM (active) in assay [8]; 105 µM (active) in assay [9]; 96.9 µM (active) in assay [10]. Also, the AC50 was 62.7 µM (active) in assay [11]; 64.7 µM (active) in assay [12]; 47.7 µM (active) in assay [14]; 39.2 µM (active) in assay [15]; 99.8 µM (active) in assay [16]; 67.4 µM (active) in [17]. The figures for the AC50 in assay [18] and in assay [19] were 59 µM (active) and 54.4 µM (active), respectively.
Consider `OC1CCCCC1`, for which the compound was called inactive in assay [1], in [2], in assay [3], in assay [4], in assay [5] and in [6]. The result in assay [7], in [8], in [9], in [10], in [11] and in assay [12] was inactive. Also, the compound was classed as inactive in [13], in assay [14], in assay [15], in assay [16], in assay [17] and in assay [18]. Further, the result in assay [19] was inactive.
`COC(=O)CCCCC(=O)OC`: the outcome in assay [1], in assay [2], in assay [3], in assay [4], in assay [5] and in [6] was inactive. For the same compound, the call in [7], in assay [8], in assay [9], in assay [10], in assay [11] and in assay [12] was inactive. Besides, the compound was called inactive in assay [13], in assay [14], in [15], in assay [16], in assay [17] and in assay [18]. Also, the compound was called inactive in assay [19].
